# Screening results (PubChem)
# pPAFAH inh: pPAFAH (human) enzyme inhibition. recombinant pPAFAH, FP-rhodamine probe fluorescence polarization. Q13093. hit rate 1.5% among 330,000. inhibition, % at 3.39 µM;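 active = inhibition above the mean inhibition across the screen plus 3 SD, cut at about 25% in these data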;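 also: inhibitors block binding of the rhodamine activity-based probe so polarization drops; 0% = enzyme with DMSO and 100% = wells lacking pPAFAH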
# PAFAH2 FP inh: inhibitors of human PAFAH2 | Q99487 | recombinant PAFAH2, FP-rhodamine activity probe, fluorescence polarization | inhibition, % at 3.39 µM | hit rate 0.99% among 340,000 | AID 492956;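 active = inhibition above the mean over all tested compounds plus 3 SD, cut at about 30% in these data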;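 also: inhibitors block probe labeling of enzyme so polarization drops; 0% = enzyme with DMSO and 100% = wells lacking PAFAH2 protein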
# ZTA counter: counter-screen for EBNA-1 inhibitors: inhibitors of Epstein-Barr virus ZTA; ZTA-DNA binding, fluorescence polarization; inhibition, % at 11 µM; hit rate 0.15% among 320,000; P03206; in the data active = inhibition above about 33%
# Target sequence (P03206 whole entry, looked up): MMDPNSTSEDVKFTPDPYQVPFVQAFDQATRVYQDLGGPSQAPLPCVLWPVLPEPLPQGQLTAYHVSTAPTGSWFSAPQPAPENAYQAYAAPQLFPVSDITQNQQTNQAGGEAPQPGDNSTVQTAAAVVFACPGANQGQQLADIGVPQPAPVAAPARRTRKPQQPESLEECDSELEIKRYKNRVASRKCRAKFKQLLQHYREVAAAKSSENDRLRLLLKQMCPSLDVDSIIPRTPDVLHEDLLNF
# PAFAH1B2 FP inh: blocks human PAF acetylhydrolase 1b catalytic subunit 2. P68402. recombinant PAFAH1B2, FP-rhodamine activity probe, fluorescence polarization. inhibition, % at 3.39 µM. hit rate 1.2% among 340,000;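 active = inhibition above the mean of all tested compounds plus 3 SD, cut at about 24% in these data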;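 also: 0% = enzyme with DMSO and 100% = wells lacking PAFAH1B2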
# PAFAH1B3 inh: inhibitors of human PAFAH1B3. Q15102. hit rate 0.28% among 340,000. inhibition, % at 3.39 µM. recombinant PAFAH1B3, FP-rhodamine probe, fluorescence polarization. AID 492972;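 active = inhibition above the screen-wide average of all tested compounds plus 3 SD, cut at about 25% in these data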;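 also: 0% = enzyme with DMSO only and 100% = wells lacking PAFAH1B3 protein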
# Target sequence (Q15102 whole entry, looked up): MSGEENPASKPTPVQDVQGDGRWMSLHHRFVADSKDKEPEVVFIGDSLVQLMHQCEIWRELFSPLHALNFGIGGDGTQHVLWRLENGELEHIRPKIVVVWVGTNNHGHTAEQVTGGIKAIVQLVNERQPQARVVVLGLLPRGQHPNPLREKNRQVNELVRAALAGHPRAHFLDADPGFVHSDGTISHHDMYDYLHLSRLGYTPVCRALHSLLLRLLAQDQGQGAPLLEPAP
# EBNA-1 inh: blocks EBNA-1 binding to DNA; EBNA-1 DNA binding, fluorescence polarization; inhibition, % at 14.8 µM; hit rate 0.34% among 300,000; AID 1950; in the data active = inhibition above about 28%
# pPAFAH confirm: confirmation of human plasma PAF acetylhydrolase (pPAFAH) inhibitors. shares compounds with pPAFAH inh. recombinant pPAFAH, FP-Rh probe fluorescence polarization. inhibition, % at 3.39 µM. hit rate 72% among 2,300. AID 463230;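 active = mean inhibition of the triplicate above the hit cutoff set for the earlier primary screen, cut at about 25% in these data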;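 also: 0% = enzyme with DMSO and 100% = wells lacking pPAFAH enzyme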
# * marks the source's active call; other numbers are inactive results; / = no result given; ! = not confirmed by another sample. Sampled rows, rich in hits. Any-hit rate of the full collection: about 2.9%.
SMILES,pPAFAH inh,PAFAH2 FP inh,ZTA counter,PAFAH1B2 FP inh,PAFAH1B3 inh,EBNA-1 inh,pPAFAH confirm
COc1ccc(-n2c(SCC#N)nnc2-c2ccc(NS(=O)(=O)c3ccc(C)cc3)cc2)cc1,26*,7,-10,4,6,3,/
COc1cc(CNc2ccc(O)cc2)cc(Br)c1OCc1ccccc1F,39*,7,28,10,10,7,8
COc1ccc(Cl)cc1NC(=S)NCc1ccc(S(N)(=O)=O)cc1,5,2,-14,-1,17,3,/
CC(=O)c1c(C)[nH]c(C(=O)OCC(=O)Nc2cc(S(=O)(=O)N3CCCC3)ccc2Cl)c1C,0,22,8,1,12,12,/
C/C(=N\NC(=O)c1ccc(-c2ccccc2)cc1)C1C(=O)c2ccccc2C1=O,53*,20,0,29*,20,-6,67*
Cc1cc(C)c(Nc2cc(S(=O)(=O)O)c(N)c3c2C(=O)c2ccccc2C3=O)c(C)c1,89*,83*,52*,63*,46*,51*,92*
O=C(NCCCc1ccccc1)c1cncc(Br)c1,2,-8,-11,5,4,-11,/
CC(OC(=O)CCc1c[nH]c2ccccc12)C(=O)c1ccccc1 (centres undefined),7,-2,-7,5,4,-3,/
CCCCCCc1c(C)c2ccc(OCC(=O)N[C@@H](Cc3ccccc3)C(=O)O)cc2oc1=O,38*,16,7,13,7,1,21
CC1CN(C(=O)CNC(=O)Cc2cccc3ccccc23)CC(C)O1 (centres undefined),2,3,4,3,1,/,/
Nc1nonc1-n1nnc(C(=O)N/N=C/c2cc(Br)cs2)c1-c1ccccc1,-4,-8,-10,2,4,4,/
N#C/C(=C\c1ccc(O)c(O)c1)C(=O)Nc1cccc2ncccc12,52*,49*,8,10,15,-6,70*
Cc1nc2cc(C(=O)OCC(=O)Nc3cccc(Cl)c3)ccc2n1-c1ccccc1,43*,64*,11,-4,-2,3,41*
Cc1ccc(N=Nc2ccc(O)c3ncccc23)cc1,35*,-12,6,5,1,-11,23
O=C(OCc1nc2ccccc2s1)c1ccc(Br)s1,11,17,-4,1,3,-3,/
COCCCNc1c2c3c(cccc3[nH]c1=O)C(=O)c1ccccc1-2,106*,136*,-8,109*,134*,-7,84*
COc1ccc(C(C)=O)cc1COC(=O)C1CCN(C(=O)c2ccc(Cl)cc2)CC1,20,-1,/,4,7,/,/
CC(=O)NNC(=O)CCC(=O)Nc1ccccc1,1,-2,-6,-5,10,2,/
COc1ccc(/C=C2/SC(=S)N(CC(=O)O)C2=O)cc1OCc1ccc(Cl)cc1,-2,-2,13,12,2,10,/
Fc1ccc2nc(Nc3nc4cc5c(cc4s3)OCCO5)sc2c1,13,-15,-13,4,8,-17,/
Cc1ccccc1C(=O)Nc1cccc(C(=O)N/N=C/c2cc(Cl)cc([N+](=O)[O-])c2O)c1,38*,6,5,3,-9,15,42*
COC(=O)c1ccc2c(=O)[nH]c(CSc3nc(C)cs3)nc2c1,-3,2,12,0,-3,-16,/
Cc1cc(C(=O)N/N=C2\CC(=O)CC(C)(C)C2)c(C)n1-c1ccc(F)cc1,41*,19,-12,3,1,-14,64*
CC1CCCCC1NC(=O)CSc1nnc(COc2ccccc2Cl)o1 (centres undefined),3,4,-20,3,0,-18,/
O=C(CSc1ncccn1)NC1CCS(=O)(=O)C1 (centres undefined),7,4,-5,0,-7,2,/
SMILES,pPAFAH inh,PAFAH2 FP inh,ZTA counter,PAFAH1B2 FP inh,PAFAH1B3 inh,EBNA-1 inh,pPAFAH confirm
COc1ccc(-n2cc(-c3ccccc3)c3c(NCCCN4CCOCC4)ncnc32)cc1,35*,-8,3,4,-3,6,18
CC(C)N(C(=O)[C@H]1C[C@H](CC(=O)NCC23CC4CC(CC(C4)C2)C3)C(=O)N2CCc3c([nH]c4cc(CCC(=O)N(C)C)ccc34)[C@]12C)C(C)C,45*,-3,/,5,5,/,33*
CCCCCn1c(SCC2CCCO2)nc2cc(C(=O)N3CCC(C(N)=O)CC3)ccc2c1=O (centres undefined),42*,-2,-2,3,-4,-7,23
CC(C)(C)OC(=O)N[C@@H](Cc1ccccc1)c1nnc(SCC(N)=O)o1,6,1,-4,9,4,-4,/
CCn1c2ccccc2c2cc(/C=N/NC(=O)c3ccccc3)ccc21,2,-14,0,1,-8,-4,/
NC(=O)c1cnccc1C=Cc1ccccc1,/,12,/,-1,4,/,/
COc1ccc(O)c(C(=O)C2c3ccccc3C(=O)N2c2ccc(C)cc2)c1 (centres undefined),40*,4,-2,4,1,-15,-1
COc1ccc(-n2cccc2/C=C2/NC(=O)N(c3cccc(Cl)c3)C2=O)cc1,5,10,3,4,3,3,/
O=C(CCN1C(=O)/C(=C/c2ccc(Cl)cc2)SC1=S)Nc1cccc(C(=O)O)c1,4,3,2,8,-4,2,/
Cc1ccc(NC(=O)CSc2nnc3ccccn23)cc1S(=O)(=O)N1CCOCC1,3,6,17,1,5,3,/
COc1cc(C2CC(=O)N3CN(Cc4ccco4)CSC3=C2C#N)ccc1OCc1ccccc1 (centres undefined),36*,5,8,-1,0,3,11
O=C(Nc1ccccc1NC(=O)c1ccccc1F)c1ccccc1F,/,-1,/,-1,2,/,/
Cc1ccc(N2NC(=O)/C(=C\c3cc4c(cc3[N+](=O)[O-])OCO4)C2=O)cc1C,48*,50*,-2,16,7,10,15
CC1(c2ccccc2)NC(=O)N(CC(=O)N2CCN(S(=O)(=O)c3cccc(C(F)(F)F)c3)CC2)C1=O (centres undefined),/,4,/,6,-5,/,/
COc1ccc(-c2nn(C)c(=O)c3ccccc23)cc1CNC(=O)NC1CCCCC1,-6,/,7,/,/,-17,/
COc1cccc(NC(=O)c2cccc(Cl)c2)c1,3,-2,2,7,11,10,/
Oc1c(Br)cc(/C=N/Nc2ccc(Cl)nn2)cc1Br,52*,33*,-18,16,28*,-11,58*
COCCCNC(=O)c1ccc2c(=O)n(Cc3ccc(OC)cc3)c(=O)[nH]c2c1,1,5,-14,1,5,-6,/
O=c1cc(CSc2ccc(Cl)cc2)[nH]c2[nH]n(-c3ccccc3)c(=O)c12,43*,33*,4,45*,6,11,27*
CC1(c2cccc(Br)c2)NC(=O)N(CC(=O)c2ccc3c(c2)OCCO3)C1=O (centres undefined),38*,2,/,7,-1,/,2
